Hit rate of the full screen: of about 53,000 sequences, about 3,700 (7%) were called active. This is one part of a sample in which actives are shown more often than they occur. Values without a mark were called inactive.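 The calls were made as follows: active = gene knockdowns whose robust z-score for IL-1 alpha signal is at least 2 or at most -2, so actives lie on both sides; inactive = the rest.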

The values that follow come from PubChem BioAssay AID1508600 (Functional Genomics Laboratory (NCATS/FGL), 2020).

This assay can be described thus: Components of the Cytosolic LPS Sensing Pathway: Gene Identification via Genome-wide siRNA Screen.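 Also: robust z of the log signal after scaling to non-targeting control siRNA wells of the plate.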 The conditions noted are these: RAW264.7 macrophages, IL-1a HTRF, actives lie on both sides, screened at 100 nM (by protocol), cells primed 5 h with Pam3CSK4 first. The gist of the method: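 Read-out: IL-1a HTRF on supernatant, divided by plate negative-control median ×100, log-transformed and converted to robust z-score. Cells were RAW264.7 given 100 nM siRNA, Pam3CSK4-primed 5 hours, then LipidA-transfected 24 hour.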
On to GGAGAAACUGGCUUUCUCUTT against Zp3, for which the z-score is 0.918.

For CCUGCUCAAACUUUUGUGGTT against Ephx4, the z-score is 0.928.

On to GCCGUACCGGAUUUUUUUCTT against Smyd3, for which the z-score is 4 (active).

With GCCCGCACAAUCGUACUUUTT against Ccl28, the z-score is -1.2.

With CCUAGUGUGUUAAUUGUAATT against Ric1, the z-score is -1.28.

Turning to UCUGACAUUGACUCUAGCCTT against Fbxw16, the z-score was -2.5 (active).

As for “GGAAGCGUGGAAGUCUACGTT against Kcnj16”, the z-score is 0.277.

For the sequence GGUCACAGAAUCGGUUUCATT against Cuta, the z-score is 1.02.

CCUUUGUAACUGGAAUUCUTT against Olfr197: the z-score was 1.74.

Consider CCUGAUCAACAAACCGGAUTT against Rfxank, for which the z-score was 1.29.

GGCAGUUGUGAACUUUCUCTT against Telo2: the z-score was 0.243.

As for GGUACCUGAGGUAGAAAAGTT against Pnma3, the z-score was -2.5 (active).

In the case of GGCGAUUUACAACUUUGGATT against H2aw, the z-score was 0.0941.

As to GGAUCACCCAUACAGGAACTT against Pla2g2f, the z-score is -2.1 (active).

With CCCAGUAAAUAAGAGUACATT against Treml1, the z-score is -1.33.

With CGUAGCCGAGAAGACCCUATT against Shh, the z-score was 0.0734.

For the sequence CCCUUCUCACUAACAUACATT against Dach1, the z-score was 1.18.

Regarding GGAAGAAGUCUGAUACAUCTT against Samd5, the z-score was 0.572.

GCUUUCUUAGCAUUAAAUCTT against Zkscan3: the z-score was -0.274.

Regarding CGCUGUGCUGAGCUUACUUTT against D17H6S53E, the z-score is -2.36 (active).

GGCUAUACCUUUGACUAUGTT against Csnk1g1: the z-score is 0.0256.

As to GGCCUUUGUACAGGACCCATT against Tor2a, the z-score was -1.01.

Regarding CCCAAUUAAUGAUCACCCATT against Tlcd2, the z-score was -3.04 (active).

In the case of GGCACUCUUGUUGAAAUUCTT against H6pd, the z-score was 0.756.

With GGUAAAGGGUUCUUGGACATT against Eps15l1, the z-score is -0.156.

As to GGGCUUAAGCUUUGAGGGUTT against Foxs1, the z-score was 0.213.

Take GGAGCCCUUGCUCUUUAACTT against Izumo1r: the z-score was -2.23 (active).

Regarding GGGAACCAUCAAUAGGCACTT against Apol7a, the z-score is 0.923.

In the case of CCUUGUACCCAGUAAAGUCTT against Mab21l4, the z-score was 0.586.

In the case of GGCAGUUCAAAAGACCACATT against Zcchc7, the z-score is 2.38 (active).

Turning to UAUCACAGACAUGAAAGAATT against Lst1, the z-score was 0.105.

Consider GGAUUACCGGCAGCUGGAATT against Dnm1, for which the z-score is 2.24 (active).

Consider CCUUAUAAGAAAGAUAGACTT against Nhlrc2, for which the z-score was -0.591.

As for GCUUAUGUUAAACCAGAGATT against Syt8, the z-score was 0.0449.

Regarding GGCAGCAUGAUUAUUUCAATT against Gm4861, the z-score is -0.0747.

For the sequence GGCUCAAUUUGGAAAGGACTT against Anxa8, the z-score was -0.586.

For the sequence CCUACAGUAUGUGGCAGAUTT against Grb7, the z-score is -1.49.

Regarding GGCCAAACAAGACCCAUCUTT against Ppil2, the z-score is -0.621.

For GGAUGAUCUUGGUGUACACTT against Tmem91, the z-score is 3.04 (active).

GAUAUUCCUGCUCACAGUGTT against Olfr1265: the z-score was -1.04.

As for GGUAUAGUAGUGGAAGAUUTT against Uso1, the z-score was 0.341.

Take GGAGAGCUGCAUCAAAAAGTT against Prdm16: the z-score is 0.545.

As for GGAAAAAUGGCAACUUCAATT against Dock3, the z-score is 0.766.

Turning to GGAGUUCCUCAAGAAUUUUTT against Arpc4, the z-score was -1.39.

As to GGAAUGGAUAAAAACAUUGTT against Tank, the z-score was 1.27.

CGUAGACUUAACCUACAAATT against Dync2h1: the z-score is 1.88.

As to GGAUGUCUCGGAACUAAGGTT against Med28, the z-score is -0.571.

As to GGUCCUUUACAUGAACCGCTT against Vps18, the z-score is -0.661.

GGCUCAUCAGAUGUAAACATT against Efcab6: the z-score was -2.13 (active).

Regarding CGAUGGAAGUUUAAACCUCTT against Htr1a, the z-score is 0.326.

Take GGAAAAUCCCUCUUUGGCUTT against Sez6l2: the z-score was -0.566.

On to GGAGAACCAUAAUAAGAGUTT against Tnfrsf26, for which the z-score is -2.88 (active).

Consider GCUAGAGUACAGCAAGCUGTT against Aifm3, for which the z-score was 1.21.

In the case of CCUGAGAUUUCCUAACAUCTT against Prr11, the z-score is -0.281.

Regarding GAUUCUCAUCUCAAUAAGCTT against Serpinb9g, the z-score was 0.439.

On to GGAUAACUCACAAGAGUCUTT against Zdhhc16, for which the z-score is -0.296.

As to GGAAGAAAAAGAUGAGAAATT against Hrc, the z-score is 0.394.

Consider GCACAUGUAUCCAUGCUUCTT against Kcnj11, for which the z-score was -0.815.

Turning to GGAGGCUCUACUUUUGUAGTT against Olfr611, the z-score was -2.16 (active).

Consider GGGAUAUUCAUUGACUUUGTT against Prr5, for which the z-score is -1.88.

In the case of GCUAUCUCGGUGUCAACUUTT against Aqp7, the z-score is -1.26.

As for GGCAUAUUGUUUCAUUUUGTT against Rlbp1, the z-score is -1.19.

For “GGUCCUCGGUUACAGAAACTT against Cnr2”, the z-score was -0.263.

Turning to CGGUUCUGGUGCAUUCACATT against Olfr242, the z-score was -2.06 (active).

For GCCGGUGACUUUCUAAUUUTT against Yrdc, the z-score was -1.32.

For GGAGGAAGAACUGUCUUUGTT against Wasf1, the z-score was 0.221.

On to GGCUUUCCGCGCUAUUGAUTT against Pcmtd2, for which the z-score is -0.027.

In the case of GGCCAGACACUACAGGUAATT against Aldh16a1, the z-score is 0.0594.

Consider GGUGUUCCUAUAAAAGUAUTT against Tfb2m, for which the z-score is 0.597.

For GGAUUCACGUAAGAUUGACTT against Prl6a1, the z-score is 0.0592.

In the case of CCACUUUUGUAAUGGAAGCTT against Mfsd6l, the z-score was 1.89.

As for GCGAUCCUGACUUGUUCAATT against Kdm6b, the z-score was 2.27 (active).

In the case of GGAACACCAUCAUCAGUCATT against Ephb2, the z-score is -0.448.

Consider GGAACCUCCUUAUUCAAUGTT against Rspry1, for which the z-score was 0.0592.

Regarding GCGAACAUGUGUUUUACGUTT against H4c8, the z-score was 1.14.

On to CGCGGAGGUCUCUCUUAUUTT against Prss39, for which the z-score was 2.22 (active).

As to GCUUAAUUUCAUUUCAAGGTT against B3gnt5, the z-score is 0.496.

GGAGGAACCUAAUUGAAUGTT against Cmbl: the z-score is 0.183.

On to CCUACACUAAAAUUCACCATT against Muc15, for which the z-score is -0.549.

Consider CCACUUCUCUAAGACAAUCTT against Acox3, for which the z-score was -0.107.

As for CCAACAAUGUUUAAAGGAUTT against Olfr476, the z-score was -0.32.

For the sequence GGAAUCUGCUAUGCUUAAATT against Rdh16f2, the z-score was -1.84.

As to CCAAGCUAGUCCUCAAGCUTT against Snapc2, the z-score is -1.16.

In the case of CCAUGGCACAGACAGCUAUTT against Celf1, the z-score was -2.02 (active).

Turning to GGACCAGCUGAAGAUGGGATT against Pced1b, the z-score was -1.1.

Consider GCGAGUACUUACUCUUCGUTT against Rpl3, for which the z-score was -0.355.

Turning to CGGUCAUUAAUGAAGCCUGTT against Pamr1, the z-score was 2.65 (active).

Turning to “GGUCUUUGAGUUAAACCAUTT against Cdc7”, the z-score was -0.0476.

As to GGAUUGGAUAUUGAGAAGGTT against Rexo2, the z-score was -1.72.

As for GCCCUGAAGCCUAUAAUCATT against Nhlrc1, the z-score is 2.34 (active).

On to GGAUAAAAAUCACCCACUGTT against Vwa8, for which the z-score is 0.21.

Regarding CGACAACAUUUUCCUGUCATT against Serpinc1, the z-score is -2.07 (active).

As to GGAAAAUAGGGCGACAAAUTT against Tdrd7, the z-score is 0.673.

In the case of GGACAUUGACGCAUAGGGATT against Arsa, the z-score was -0.232.

As to CCCAUAACCAGAAUUAAAGTT against Wdr64, the z-score is 0.454.

On to GAGCAUAGAAACCAUGCACTT against Acot2, for which the z-score was -0.621.

Take GUGAGUAGGUAGGAAGCAUTT against Cd200r2: the z-score was -2.56 (active).

Turning to GGCAGCUGAAGAUUAUGGATT against Tagln, the z-score is 0.837.

As to GGUGGCAGUCACCAUUCUUTT against Il17rd, the z-score is -0.364.

For the sequence GGCUUAUUGGAAGAGGACGTT against Ier5, the z-score is 0.559.

As to GCUCAUUGCACUUGCCAAGTT against Tcea2, the z-score was -0.0377.

In the case of GGCCUUCCUUGACCAAUCUTT against Ren1, the z-score is -2.11 (active).

For the sequence “GGGUUAGCAACUUCAAAUATT against Zmynd19”, the z-score is 0.996.

Consider GGUAUGGUUUCUAUAACAATT against Arsj, for which the z-score is 0.814.

On to CGUUUCAGAGUGUUUGUGGTT against Lgalsl, for which the z-score is -0.173.

For GGAGAAGUAAAACUCGAAGTT against Rwdd2a, the z-score was 0.276.

As to CGCAGGUGAGAGCAAUGUUTT against Lrrn4cl, the z-score is -1.35.
